Compounds without any hit were thinned out: in the full panel of roughly 83,000, 20% have a hit.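 Interpretation: 100, growth as untreated; towards 0, rising growth inhibition; 0, no net growth; 0 to -100, cell death. Compounds scoring below 10 were considered active.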 Values without a mark were called inactive. Activity calls are given as the source filed them.
Key:
Assay in all cases: NCI-60 one-dose screen, 48 h (100 = growth as untreated, 0 = no growth, -100 = all killed)
Details in all cases: 10 µM unless noted
[1] = system: SR leukemia
[2] = system: OVCAR-8 ovarian
[3] = system: OVCAR-5 ovarian
[4] = system: OVCAR-4 ovarian
[5] = system: SK-OV-3 ovarian
[6] = system: OVCAR-3 ovarian
[7] = system: HS 578T breast
[8] = system: NCI/ADR-RES ovarian
[9] = system: T-47D breast
[10] = system: BT-549 breast
[11] = system: MDA-MB-435 melanoma
[12] = system: SW-620 colon
[13] = system: MCF7 breast
[14] = system: HCT-116 colon
[15] = system: HCC-2998 colon
[16] = system: KM12 colon
[17] = system: IGROV1 ovarian

Compound: COC1=C(C)C(=O)c2c(c(CCCl)c3n2CCC3O)C1=O (configuration not stated)
- growth [1]: 7.38% (active)
- growth [2]: 12.1%
- growth [3]: 10.4%
- growth [4]: 79.1%
- growth [5]: -9.52% (active)
- growth [6]: 0.645% (active)
- growth [7]: -6.16% (active)
- growth [8]: 6.59% (active)
- growth [9]: 81.2%
- growth [10]: -30.4% (active)
- growth [11]: -72.7% (active)
- growth [12]: 8.6% (active)
- growth [13]: -14.2% (active)
- growth [14]: 9.41% (active)
- growth [15]: -39.1% (active)
- growth [16]: 0.859% (active)

Compound: COc1ccc2nc(NCCCNCCO)c3sc4ccc(F)cc4c(=O)c3c2c1
- growth [1]: -35.1% (active)
- growth [2]: 6.89% (active)
- growth [3]: 81.7%
- growth [4]: -54.3% (active)
- growth [5]: 90.1%
- growth [17]: 41.3%
- growth [7]: 63.5%
- growth [8]: 30.3%
- growth [9]: 72.2%
- growth [10]: 91.6%
- growth [11]: -69% (active)
- growth [12]: -66.4% (active)
- growth [13]: 17.8%
- growth [14]: -67.2% (active)
- growth [15]: -82.9% (active)

Compound: CC/C=C\C[C@@H](O)C/C=C1/C(=O)C=C[C@H]1C/C=C\CCCC(=O)OC
- growth [1]: -17.5% (active)
- growth [2]: -6.75% (active)
- growth [3]: 54.1%
- growth [4]: 44.9%
- growth [5]: 99.3%
- growth [6]: -2.32% (active)
- growth [7]: 21%
- growth [8]: 10.6%
- growth [9]: 15.6%
- growth [10]: -6.09% (active)
- growth [11]: 1.93% (active)
- growth [12]: -15.9% (active)
- growth [13]: 9.31% (active)
- growth [14]: -47.1% (active)
- growth [15]: -88.1% (active)
- growth [16]: -58.2% (active)

Compound: Cc1ccc(/C=N\NC(=O)c2[nH]c3ccc(F)cc3c2-c2ccccc2)cc1
- growth [1]: 19.7%
- growth [2]: 16.6%
- growth [3]: 62.5%
- growth [4]: 46.8%
- growth [5]: 20.4%
- growth [17]: 91.4%
- growth [7]: 16.7%
- growth [9]: 75.4%
- growth [11]: -13.8% (active)
- growth [12]: 25.7%
- growth [13]: 15.3%
- growth [14]: 10.8%
- growth [15]: -24.8% (active)

Compound: COC(=O)[C@H](C)NC(=O)NC(=O)NC(=O)CI
- growth [1]: -23% (active)
- growth [2]: 97%
- growth [3]: 108%
- growth [4]: 64.7%
- growth [5]: 107%
- growth [6]: -19.2% (active)
- growth [7]: 114%
- growth [8]: 89.7%
- growth [9]: 44.6%
- growth [10]: 84.3%
- growth [11]: 63%
- growth [12]: -33.4% (active)
- growth [13]: 17.7%
- growth [14]: 98.6%
- growth [15]: 94.6%
- growth [16]: 98.5%

Compound: Clc1ccc2c(c1)N(CCCN1CCCC1)c1ccccc1S2
- growth [1]: -30.1% (active)
- growth [2]: 77.1%
- growth [3]: 53.8%
- growth [4]: 53.6%
- growth [5]: 37.2%
- growth [6]: 44%
- growth [7]: 42.6%
- growth [8]: 35.8%
- growth [9]: 57.8%
- growth [10]: 66.5%
- growth [11]: -35.9% (active)
- growth [12]: 26.2%
- growth [14]: 26.5%
- growth [15]: 32%
- growth [16]: 44.6%

Compound: COc1cccc(/C=C2\C=C(c3ccccc3)N(Cc3ccccc3)C2=O)c1
- growth [1]: 10.9%
- growth [2]: 68%
- growth [3]: 92.8%
- growth [4]: 71.9%
- growth [5]: 42%
- growth [6]: 59.3%
- growth [7]: 42%
- growth [8]: 51.3%
- growth [9]: 59.8%
- growth [10]: 69.7%
- growth [11]: -32.3% (active)
- growth [12]: 43.5%
- growth [13]: 32.5%
- growth [14]: 48.3%
- growth [15]: 66.6%
- growth [16]: 53.4%

Compound: CC1Cc2c(ncn3c(-c4ccc(F)cc4)nnc23)N(C)c2ccccc21 (configuration not stated)
- growth [1]: 25%
- growth [2]: 57.1%
- growth [3]: 78%
- growth [4]: -66.2% (active)
- growth [5]: 76.3%
- growth [6]: 6.26% (active)
- growth [7]: 26.1%
- growth [8]: 41%
- growth [9]: 35.1%
- growth [10]: 80.1%
- growth [11]: 59.2%
- growth [12]: 36.2%
- growth [13]: 52.2%
- growth [14]: 86%
- growth [15]: 80.3%
- growth [16]: 72.2%

Compound: COc1ccc(-c2nnc(COc3ccc(Cl)cc3Cl)o2)cc1OC
- growth [1]: 46.8%
- growth [2]: 20.1%
- growth [3]: 74.6%
- growth [4]: -33.1% (active)
- growth [5]: 37.6%
- growth [6]: 1.98% (active)
- growth [7]: 4.73% (active)
- growth [8]: 17.5%
- growth [9]: -10.5% (active)
- growth [10]: 80.1%
- growth [11]: 48.4%
- growth [12]: 40.6%
- growth [13]: 32.9%
- growth [14]: 34.3%
- growth [15]: 95%
- growth [16]: 58.9%

Compound: COc1cccc(Cc2cc(-c3ccccc3)nn(CC(=O)c3ccccc3)c2=O)c1
- growth [1]: 0.342% (active)
- growth [2]: 58.7%
- growth [3]: 96.4%
- growth [4]: 69.5%
- growth [5]: 89.6%
- growth [6]: 64.9%
- growth [7]: 66.9%
- growth [8]: 57.2%
- growth [9]: 72.5%
- growth [10]: 64.5%
- growth [11]: 61.2%
- growth [12]: 55.1%
- growth [13]: 45.9%
- growth [14]: 68.9%
- growth [15]: 84.7%
- growth [16]: 57.8%

Compound: NCCCNc1nc2ccccc2c2c(=O)c3cc(F)cc(Cl)c3sc12
- growth [1]: -17.3% (active)
- growth [2]: 5.77% (active)
- growth [3]: 96.6%
- growth [4]: -65.3% (active)
- growth [5]: 102%
- growth [17]: 80%
- growth [7]: 88.3%
- growth [8]: 85.5%
- growth [9]: 88.4%
- growth [10]: 104%
- growth [11]: 26%
- growth [12]: -49.3% (active)
- growth [13]: 68.3%
- growth [14]: -60.2% (active)
- growth [15]: 84.3%
- growth [16]: 72.7%

Compound: COc1cc(Nc2cn[nH]c2-c2ccc(Cl)cc2)cc(OC)c1OC
- growth [1]: 10.1%
- growth [2]: 70.2%
- growth [3]: 54.6%
- growth [4]: 61.5%
- growth [5]: 30.9%
- growth [17]: 39.8%
- growth [7]: 44.1%
- growth [8]: -26% (active)
- growth [9]: 23.4%
- growth [11]: -37.1% (active)
- growth [12]: 19.3%
- growth [13]: 20.7%
- growth [14]: 20.7%
- growth [15]: -28.5% (active)
- growth [16]: 20.2%

Compound: CCOC(=O)C1=C(N)Oc2c(sc3c(C)cccc23)C1c1ccc(F)cc1 (configuration not stated)
- growth [1]: 5.82% (active)
- growth [2]: 19%
- growth [3]: 27.9%
- growth [4]: 42.7%
- growth [5]: 60%
- growth [17]: 16.9%
- growth [7]: 13.6%
- growth [8]: 6.4% (active)
- growth [9]: 28%
- growth [10]: 18.1%
- growth [12]: 22.4%
- growth [13]: 7.39% (active)
- growth [14]: 9.01% (active)
- growth [15]: 9.19% (active)
- growth [16]: 9.22% (active)

Compound: Cc1ccc(-c2nc(N3CCN(C(=O)c4ccc(OC(F)(F)F)cc4)CC3)c3ccccc3n2)cc1
- growth [1]: 78.5%
- growth [2]: 90.3%
- growth [3]: 97.8%
- growth [4]: 106%
- growth [5]: 99.3%
- growth [17]: 85.6%
- growth [7]: 79.1%
- growth [8]: 84.4%
- growth [9]: 61.7%
- growth [10]: 91.9%
- growth [11]: 92.5%
- growth [12]: 97%
- growth [13]: 92.9%
- growth [14]: 85.3%
- growth [15]: 97.1%
- growth [16]: 93%

Compound: COc1ccc(-c2csc(NC(=O)N3CCN(c4cc5c(cc4F)c(=O)c(C(=O)O)cn5C4CC4)CC3)n2)cc1
- growth [1]: 15.4%
- growth [2]: 3.75% (active)
- growth [3]: 25.5%
- growth [4]: 18.4%
- growth [5]: -8.98% (active)
- growth [6]: -3.32% (active)
- growth [7]: 28.8%
- growth [8]: 57.5%
- growth [9]: 5.11% (active)
- growth [10]: -13.5% (active)
- growth [11]: 3.67% (active)
- growth [12]: 15.7%
- growth [13]: 3.38% (active)
- growth [14]: 5.37% (active)
- growth [15]: 31%
- growth [16]: 3.67% (active)

Compound: CCOC(=O)Nc1ccc(-c2nc(-c3cccc(OC)c3)c(-c3ccnc(Br)c3)[nH]2)cc1
- growth [1]: 9.48% (active)
- growth [2]: 29.4%
- growth [3]: 66.9%
- growth [4]: 33.6%
- growth [5]: 67.3%
- growth [17]: 45.2%
- growth [7]: -5.11% (active)
- growth [8]: 27.6%
- growth [9]: 13%
- growth [10]: 56.1%
- growth [12]: 46.9%
- growth [14]: 25.4%
- growth [15]: 40.9%
- growth [16]: 24.7%

Compound: N#Cc1c(-c2ccc(Cl)cc2)nc(NCCO)[nH]c1=O
- growth [1]: 99.5%
- growth [2]: 103%
- growth [3]: 91.6%
- growth [4]: 108%
- growth [5]: 102%
- growth [6]: 104%
- growth [7]: 109%
- growth [8]: 98.8%
- growth [9]: 89.4%
- growth [10]: 102%
- growth [11]: 106%
- growth [12]: 112%
- growth [14]: 104%
- growth [15]: 103%
- growth [16]: 96.9%

Compound: N#CC1=C(N)Oc2c(sc3c(Br)cccc23)C1c1ccc(Br)cc1 (configuration not stated)
- growth [1]: 4.23% (active)
- growth [2]: 36.1%
- growth [3]: 56.3%
- growth [4]: 48.9%
- growth [5]: 36%
- growth [6]: -8.57% (active)
- growth [7]: 14.1%
- growth [8]: 2.32% (active)
- growth [9]: 23.3%
- growth [10]: 48.3%
- growth [11]: -53% (active)
- growth [12]: 24.4%
- growth [13]: 10.9%
- growth [14]: 26.6%
- growth [15]: 12.9%
- growth [16]: 17.8%

Compound: CN1C(=O)CNC(=O)[C@H](NC(=O)c2nc3ccccc3cc2O)CSSC[C@H]1C(=O)NCCc1nc2ccccc2cc1O
- growth [1]: -41.8% (active)
- growth [2]: 92.2%
- growth [3]: 129%
- growth [4]: 90.7%
- growth [5]: 117%
- growth [7]: 92.3%
- growth [8]: 105%
- growth [9]: 65.3%
- growth [10]: 79.4%
- growth [11]: 42.4%
- growth [12]: 34%
- growth [13]: 47.5%
- growth [14]: 80%
- growth [15]: 67.7%
